“And” between values parts separate entries of the source, which are not always exact repeats. Identical values can stand only once. The source holds several records for some structures; these can differ, active in one and inactive in another. The source made the active and inactive calls. Rule for the calls: active = hit-call score of the fitted dose curve at least 0.9, where 1 is the maximum; inactive = score below 0.9.
Experiment: ATG_RORE_CIS: Attagene CIS-FACTORIAL HepG2 Assay for human RAR-related Orphan Receptor Element (RORE) (AID 2282959)
Conditions: HepG2 Attagene cis-factorial RORE reporter, mRNA; actives raise or lower the signal
Protocol: ATG_CIS is a cell-based, multiplexed-readout assay that uses HepG2, a human liver cell line, with measurements taken at 24 hours after chemical dosing in a 24-well plate.ATG_RORE_CIS is one of 52 assay component(s) measured or calculated from the ATG_CIS assay. It is designed to make measurements of mRNA induction, a form of inducible reporter, as detected with fluorescence intensity signals by Reverse transcription polymerase chain reaction (RT-PCR) and Capillary electrophoresis technology.Data from the assay component ATG_RORE_CIS was analyzed into 1 assay endpoint. This assay endpoint, ATG_RORE_CIS, was analyzed with bidirectional fitting relative to DMSO as the negative control and baseline of activity. Using a type of inducible reporter, measures of mRNA for gain or loss-of-signal activity can be used to understand the reporter gene at the transcription factor-level as they relate to the gene RORA and RORB and RORC. Furthermore, this assay endpoint can be referred to as a primary readout, because this assay has produced multiple assay endpoints where this one serves a reporter gene function. To generalize the intended target to other relatable targets, this assay endpoint is annotated to the nuclear receptor intended target family, where the subfamily is orphan.
Human liver HepG2 cells are transiently transfected with multiple reporter transcription units (MRTUs) in 6-well plates using FuGene 6 reagent (Roche; 3 ml FuGene/1 mg DNA). The MRTU constructs are regulated by a cis-regulating element (promoter). […] A major difference between the CIS and TRANS system is that in CIS activities of endogenous TFs are measured, whereas the TRANS assay evaluates changes in activities of exogenous, chimeric NR-Gal4 proteins. […] At the end of 24 hour incubation, total RNA was isolated using TriZol reagent (Invitrogen). The isolated RNA is then reverse-transcribed using oligo(dT) primer and Mo-MLV reverse transcriptase (Invitrogen) with DNAse I (Ambion) treatment for 30 min. The one-tenth of the produced cDNA was amplified by PCR using Taq DNA polymerase (Invitrogen) and two reporter sequence-specific primers. The PCR products were fluorescently labeled by primer extension with 6-arboxyfluorescein (6-FAM) 5'-labeled reporter sequence-specific primer (2 min at 95 C, 20 s at 68 C and 10 min at 72 C) and these products were digested with 5U of HpaI (New England Biolabs) for 2h at 37 C. The fragments were purified using Qiaquick PCR columns (Qiagen), analyzed on an ABI 3130xL genetic analyzer (Applied Biosystems) with peak positions identified by using a set of X-rhodamine (ROX)-labeled MapMarker1000 molecular weight standards (BioVentures). The raw capillary electrophoresis data was processed using Attagraph software (Attagene).

SMILES | outcome | AC50
CN(C)CCC=C1c2ccccc2CCc2ccccc21 | inactive | 
CCCC(O)C(CC)CO (stereo not given) | inactive | 
Cc1ccc(C(C)(C)O)cc1 | inactive | 
CCCCCCCCCC(=O)OCC | inactive | 
c1ccc(OCCOc2ccccc2)cc1 | inactive | 
CCCC1CCC(=O)CC1 | inactive | 
CCC(C)(C)C1CCC(=O)CC1 | inactive | 
Cc1cccc(O)c1 | inactive | 
CCCCCCC(C)O (stereo not given) | inactive | 
COc1ccccc1NC(=O)CC(C)=O | inactive | 
OCCN1CCOCC1 | inactive | 
CCCCCC#CC(=O)OC | inactive | 
C=CC(O)CCCCC (stereo not given) | inactive | 
CC(=O)OCC=C(C)CCC=C(C)CCC=C(C)C |  | 164 µM (active)
O=C(c1ccc(OCCN2CCCCC2)cc1)c1c(-c2ccc(O)cc2)sc2cc(O)ccc12 | inactive | 11.1 µM (active) and 15.6 µM (active)
C=CC(C)CCCC(C)(C)O (stereo not given) | inactive | 
Brc1cc(Br)cc(Br)c1 | inactive | 
C=C1CC/C=C(\C)CC[C@@H]2[C@@H]1CC2(C)C | inactive | 
C=C(C)C(=O)OCCC[Si](OC)(OC)OC | inactive | 
NC(N)=S | inactive | 

SMILES | outcome | AC50
CC12CCC(C1)C(C)(C)C2O (stereo not given) | inactive | 
C=C/C(C)=C/C/C=C(\C)CCC=C(C)C | inactive | 
C[N+](C)(C)CCO | inactive | 
CC(C)Cc1ccccc1 | inactive | 
C=CCOCC(O)CO (stereo not given) | inactive | 
Nc1ccn([C@H]2CC[C@@H](CO)O2)c(=O)n1 | inactive | 
CC/C=C\CCOC(C)OCC (stereo not given) | inactive | 
CCC(C)C1CCCCC1=O (stereo not given) | inactive | 
CCOc1ccc(NC(C)=O)cc1 | inactive | 
CCc1cccc(O)c1 | inactive | 
COc1cc(OC)c2ccc(=O)oc2c1 | inactive | 
c1ccc2c(c1)-c1ccc3ccc4cccc5cc-2c1c3c45 |  | 0.163 µM (active)
CC(C)COC(=O)c1ccccc1 | inactive | 
CC(C)N1C(=O)c2ccccc2C1=O | inactive | 
S=c1[nH][nH]c(=S)s1 | inactive | 
CCCCCC(=O)O[C@]1(C(C)=O)CC[C@H]2[C@@H]3CCC4=CC(=O)CC[C@]4(C)[C@H]3CC[C@@]21C | inactive | 
O=S1(=O)CC(Cl)(Cl)C(Cl)(Cl)C1 | inactive | 
CCCCCCCCCCCCOCCOS(=O)(=O)O | inactive | 
CC(C)C(=O)OCC=Cc1ccccc1 | inactive | 

From PubChem BioAssay (EPA / NIEHS)
